# The list is not random: actives were taken first. Their share in the collection is about 6%.
# D1 agonist: human D1 receptor agonism; activation, % at 2 µM; hit rate 1% among 360,000; P21728; AID 504660; HEK293 T-REx D1 cells, calcium flux, agonist mode; in the data active means activation above about 30%; further: 0% is about no effect
# Target sequence (P21728 whole entry, looked up): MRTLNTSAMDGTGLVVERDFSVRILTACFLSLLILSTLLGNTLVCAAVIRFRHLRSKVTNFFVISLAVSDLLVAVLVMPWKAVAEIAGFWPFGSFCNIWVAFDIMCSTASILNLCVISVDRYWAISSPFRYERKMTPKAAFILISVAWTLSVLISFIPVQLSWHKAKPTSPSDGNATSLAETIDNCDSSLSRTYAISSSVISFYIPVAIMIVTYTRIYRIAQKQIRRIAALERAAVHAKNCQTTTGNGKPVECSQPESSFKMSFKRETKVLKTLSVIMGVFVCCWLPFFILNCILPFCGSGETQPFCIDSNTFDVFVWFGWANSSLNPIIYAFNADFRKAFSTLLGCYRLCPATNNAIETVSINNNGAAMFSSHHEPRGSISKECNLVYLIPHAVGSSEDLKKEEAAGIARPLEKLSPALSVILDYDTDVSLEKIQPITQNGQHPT
#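 Agonism was scored from calcium flux recorded over 180 s (1 read/s) after pintool compound addition, following a 10-cycle baseline. Cells were inducible force-coupled HEK293 TREx D1, plated overnight at 30 C and loaded with no-wash calcium dye.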
# D1 potentiator: enhances dopamine response at the human D1 receptor | P21728 | HEK293 TREx D1 cells, calcium flux, dopamine EC20 potentiation | potentiation, % at 10 µM | hit rate 0.036% among 360,000 | AID 504651; in the data active means potentiation above about 30%; further: 0% is about no effect
# DRD3 agonist: activates the human D3 dopamine receptor; AID 652048; hit rate 0.58% among 410,000; max activation, %; P35462; D3R DiscoveRx beta-arrestin cells, luminescence, 90 min; in the data active means max activation above about 30%; further: 0% is about no effect
#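 Cells at 1500/well, incubated overnight, then treated with pinned compounds (dopamine as control) for 90 min at 37 degrees C. DiscoveRx reagent added for 30 - 60 minutes at room temperature; luminescence read.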
# D1 antagonist: blocks dopamine activation of the human D1 receptor. P21728. HEK293 TREx D1 cells, calcium flux, dopamine EC80; hits give low values. activity change, negative = inhibition, % at 10 µM. hit rate 3.2% among 360,000. AID 504652; in the data active means activity change below about -30%; further: on the % scale 0 is the no-effect control and ±100 the full control effect
#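 Antagonism measured as reduced calcium response to an EC80 dopamine addition following 180 s compound pre-read; cells were inducible HEK293 Trex D1 plated overnight at 30 C, read kinetically at 1 cycle/sec.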
# DRD3 antagonist: D3 dopamine receptor (human) antagonism. P35462. max response, negative = inhibition, %. hit rate 2.5% among 360,000. D3R cells, DiscoveRx beta-arrestin luminescence, antagonist mode; hits give low values; in the data active means max response below about -50%; further: on the % scale 0 is the no-effect control and ±100 the full control effect
#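 Cells plated overnight at 1500 cells/well, then exposed to library compounds with dopamine controls for 90 minutes at 37 degrees C. DiscoveRx reagent added for 30–60 minutes at room temperature; luminescence read, quantitative HTS format.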
# * marks the source's active call; other numbers are inactive results; ? = inconclusive; / = no result given.
SMILES,D1 agonist,D1 potentiator,DRD3 agonist,D1 antagonist,DRD3 antagonist
CCOC(=O)c1csc(NC(=O)CCSc2ccccc2)n1,19,1,0,13,-5
CCc1nnc(NC(=O)c2ccc3c(c2)C(=O)N(C(C)(C)C)C3=O)s1,1,-2,38*,-6,-24
CCc1ccc2nc(N(Cc3cccnc3)C(C)=O)sc2c1,-2,-3,-10,/,/
C[C@@H]1CN([C@H](C)CO)C(=O)CCCn2nncc2CO[C@H]1CN(C)Cc1ccc2c(c1)OCO2,/,/,1,/,-8
O=C(C1CCN(S(=O)(=O)Cc2ccccc2)CC1)N1CCN(c2ccc(F)cc2)CC1,-1,-3,-8,-9,/
Cc1cccc(C(=O)NC(=S)Nc2ccc(S(=O)(=O)N(C)c3ccccc3)cc2)c1,5,13,-4,2,-66*
Cc1nnc(SCC(=O)NC2CC2)s1,1,-1,-4,-48*,-13
Cc1cccc(-n2nnnc2SCc2csc(-c3ccccc3)n2)c1,42*,-2,7,-26,-2
O=C(NCCCn1ccnc1)c1ccc(NS(=O)(=O)c2ccc(Cl)c(Cl)c2)cc1,34*,11,-12,0,-6
COc1ccc(CNC(=O)CN2CCC(C(=O)c3ccc(OC)cc3)CC2)cc1,12,-3,-9,-13,?
COC(=O)c1sccc1NC(=O)C1CC1,0,-2,8,-76*,7
C#CCOCCOCCOCCNc1nc(N2CCOCC2)nc(N2CCN(C(=O)CCCCCCCCCCNC(=O)[C@@H](CCC(=O)O)n3cc(CCCCCN)nn3)CC2)n1,6,-4,-11,-8,18
CC(C(=O)N1CCc2ccccc21)N1CCN(c2cccc(C(F)(F)F)c2)CC1 (stereo unspecified),2,-1,-7,15,1
CC(=O)Nc1ccc(S(=O)(=O)N[C@H](C(=O)O)C(C)C)cc1,2,-1,0,-7,13
O=S(=O)(c1ccc(F)cc1)N1CCN=C1SCc1cccnc1,6,-1,1,-10,15
COc1ccc(/C=C/CN2CCCC(CCC(=O)NCc3ccc(F)c(F)c3)C2)cc1 (stereo unspecified),21,-1,-32,-21,-55*
CCN(c1ccc(C)cc1C)S(=O)(=O)c1nnc(NC(=O)C(C)(C)C)s1,0,-12,-9,0,-74*
O=S(=O)(c1ccc(Br)s1)N1CCN(c2ncccn2)CC1,2,3,-17,-7,-79*
O=C(Cn1nnc(-c2ccccc2)n1)N/N=C/c1cc([N+](=O)[O-])ccc1O,1,-7,-20,4,-76*
O=C(NCc1ccccc1Cl)c1cccc2c1C(=O)c1ccc(-c3ccc(OC(F)(F)F)cc3)cc1S2(=O)=O,/,/,31*,/,54
CC1(C)CC(O)C(C)(C)N1O (stereo unspecified),37*,0,-2,168,16
COc1ccc(CNC(C)CCc2ccccc2)cc1 (stereo unspecified),17,-1,1,1,-55*
CCc1ccccc1-n1nnnc1-c1cnccc1C(F)(F)F,3,0,-8,-2,4
Cc1ccc(CNC(=O)c2cccc3c2C(=O)c2ccc(N4CCCCC4)cc2S3(=O)=O)cc1,97*,5,-7,17,43
Cc1ccc(NC(=O)CNCC(c2ccccc2)N(C)C)cc1F (stereo unspecified),4,-2,-12,2,-28
SMILES,D1 agonist,D1 potentiator,DRD3 agonist,D1 antagonist,DRD3 antagonist
CCN(CC)S(=O)(=O)c1ccc2c(c1)N(CC(=O)Nc1c(C)cccc1C)C(=O)C1CCCN21 (stereo unspecified),-1,-1,3,2,/
NNC(=O)c1ccc(CSc2nc3ccccc3[nH]2)cc1,1,-4,-7,-10,-56*
O=C(NC1CCCCC1)C(c1cccnc1)N(C(=O)c1csnn1)c1ccccc1F (stereo unspecified),0,-14,-6,3,0
CCn1c2ccccc2c2cc(CNCc3ccc(OC)cc3OC)ccc21,94*,-4,-13,-28,-16
CCCOc1ccc(NC(=O)CC2C(=O)N(c3ccc(F)cc3)C(=O)N2CC(C)C)cc1 (stereo unspecified),-1,-2,62*,24,/
CCn1cc([N+](=O)[O-])c(C(=O)N2N=C(c3ccc(OC)cc3OC)CC2c2ccccc2O)n1 (stereo unspecified),5,-2,-4,-31*,?
CCCCCOc1ccc(/C=C/C(=O)Nc2sc(C(C)=O)c(C)c2C(=O)OCC)cc1OC,-1,-1,-3,7,/
CSc1ccc(CN2CCC(C)(Oc3ccccc3)C2)cc1 (stereo unspecified),/,/,-11,/,-97*
COc1ccc(NC(=O)CCCN(C)S(=O)(=O)c2ccc(C)cc2)cc1,4,-9,-11,-60*,-17
S=C(NCc1ccncc1)Nc1ccc(Br)cc1,12,-3,-10,-17,-18
O=C(CSc1nc2c(sc3ccccc32)c(=O)n1CCO)NCC1CCCO1 (stereo unspecified),0,-2,2,-11,2
CCCc1nc2ccccc2c(C(=O)OCC(=O)Nc2cccc(S(=O)(=O)N3CCOCC3)c2)c1CC,8,-7,1,-34*,16
NCc1nc2cccnc2n1Cc1ccccc1Cl,0,-2,0,-31*,/
CN1CCN(c2ccc([N+](=O)[O-])cc2C(=O)c2ccc(Br)cc2)CC1,5,-7,-9,4,-56*
Cc1c(NC(=O)CSc2nnnn2-c2ccc(O)cc2)c(=O)n(-c2ccccc2)n1C,2,-10,-2,-47*,-7
CCOC(=O)c1sc(/S(C)=N\S(=O)(=O)c2cccc(Cl)c2)c2c1CCC=C2 (stereo unspecified),0,-1,-14,-25,-18
CCn1ncc(/C=N/NC(=O)c2ccc3c(c2)OCO3)c1C,1,-4,-1,-74*,-8
Cc1cccc(C(=O)Nc2ccc(C(=O)OCc3cc(=O)n4c5c(sc4n3)CCCC5)cc2)c1,-1,0,-9,-11,/
Cc1csc2c(N3CCN(C(=O)Nc4ccccc4)CC3)ncnc12,10,-14,12,-4,-2
COc1ccc(C2CC(c3ccccc3)=NN2c2ccc(N)cc2)cc1 (stereo unspecified),8,-3,4,-30*,0
Cc1nc(SCC(=O)NCC2CCCO2)c2c3c(sc2n1)CCCC3 (stereo unspecified),-1,2,7,-2,1
CN1CCN(C2Cc3cc(F)ccc3Sc3ccc(Cl)cc32)CC1 (stereo unspecified),/,/,-22,/,-120*
COc1cc2nc(CN3CCN(S(=O)(=O)c4c(F)cccc4F)CC3)[nH]c(=O)c2cc1OC,5,/,-2,-32*,-23
C=CCn1c(=S)[nH]c2cc(C(=O)NCCc3ccc(S(N)(=O)=O)cc3)ccc2c1=O,2,-2,1,-4,0
O=C(COc1ccc(Cl)cc1Cl)NNC(=S)NC(=O)c1ccco1,2,4,3,5,11
Cc1nc2sccn2c(=O)c1CCN1CCC(=C(c2ccc(F)cc2)c2ccc(F)cc2)CC1,0,-6,-88,18,-93*
CC(=O)c1ccc(OCc2cc(C(=O)N(C)Cc3ccccn3)no2)cc1,3,8,-9,-73*,0
Cc1ccc(S(=O)(=O)NC(=O)Nc2ccc(C)cn2)cc1,1,2,3,8,6

# Screening results as filed in PubChem BioAssay.
